Screens: PubChem, several laboratories
IEC-6 tox: kills IEC-6 intestinal cells in KLF5 counter-screen. AID 1825. IEC-6 cytotoxicity, luminescence viability. inhibition, % at 5 µM. 0.78% of 290,000 active; in the data active = inhibition above about 22%;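 note: 0% = plate median of test compound wells and 100% = cytotoxic reference compound wells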
KLF5 inh: inhibitors of KLF5 expression | DLD-1 KLF5 promoter-luciferase reporter, luminescence | inhibition, % at 5 µM | 0.23% of 290,000 active;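 active = inhibition above a per-plate limit of that plate's mean compound inhibition plus 3 SD, cut at about 60% in these data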;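 note: 0% = DMSO wells and 100% = LY294002 at 200 µM; higher means less KLF5 promoter-driven luciferase light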
Ba/F3 V617F tox: reduce viability of Ba/F3 cells dependent on JAK2V617F; Ba/F3 EpoR-JAK2V617F viability, ATP luminescence; inhibition, % at 5.6 µM; 1.1% of 220,000 active; AID 1446;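 active = inhibition above the campaign mean plus 3 SD over all tested compounds, cut at about 24% in these data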;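 note: cytokine-independent growth of Ba/F3 cells driven by EpoR plus mutant JAK2; 0% = DMSO-treated cells and 100% = JAK inhibitor I control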
BaF3 parental: counter-screen for JAK2V617F inhibitors: parental Ba/F3 viability inhibitors | 1.1% of 220,000 active | inhibition, % at 5.6 µM | AID 1486 | CellTiter-Glo ATP luminescence;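 active = inhibition above a per-campaign cutoff, the mean inhibition of all tested compounds plus 3 SD, cut at about 27% in these data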;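 note: 0% = DMSO wells and 100% = JAK Inhibitor I control wells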
APP transl inh: APP translation inhibition. AID 1285. inhibition, % at 2 µM. SH-SY5Y APP 5'UTR-luciferase reporter, luminescence. 0.82% of 190,000 active;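 active = inhibition above a set limit, derived from the sample mean plus 3 SD, cut at about 45% in these data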
The depositor's hits bear a star; . = no result shown. Shown are actives, neighbours in structure and some others; about 1.9% of the full set was active somewhere.

SMILES	IEC-6 tox	KLF5 inh	Ba/F3 V617F tox	BaF3 parental	APP transl inh
Oc1nc(Nc2ccc(F)cc2)sc1/C=C1\C=Nc2ccccc21	-1.5	-36.3	-2.1	2.6	.
N=c1c2c(n(Cc3ccc(Br)cc3)c3c1CCC3)CCCC2	18.1	42.2	100.2*	75.1*	-2.7
Cc1ccc(C)c(C(=O)Cn2ncc(Cl)c(Cl)c2=O)c1	6.7	-12.1	12.5	1.9	38.3
O=C(NN=C1CCCC1)c1n[nH]c2c1CCCC2	5.1	-24.0	2.8	1.0	92.0*
CCOC(=O)Cc1nnc(NC(=O)c2ccccc2OC)s1	0.6	6.5	-2.7	-0.3	-8.4
C/C(CC(=O)Nc1ccccn1)=N\NC(=O)c1ccccc1	4.3	-16.3	1.9	3.2	-9.9
CC(=O)N(C1=C(N2CCOCC2)C(=O)c2ccccc2C1=O)c1ccc(C(=O)O)cc1	-3.6	-9.8	4.1	-0.5	.
COc1ccc(C2=NN(CC(=O)Nc3ccccc3C)C(=O)CC2)cc1	2.5	9.2	-0.9	57.5*	.
COc1ccc(-c2csc3ncn(CC(=O)N4CCOCC4)c(=O)c23)cc1	-6.6	-7.4	-2.5	5.5	-35.8
CCCCc1ccc(N/C(N)=N/c2nc(C)cc(C)n2)cc1	11.9	-2.7	41.1*	35.0*	.
CCCNc1nc2c(c(=O)n(C)c(=O)n2C)n1Cc1cccc(C)c1	3.6	-30.2	42.4*	44.8*	-7.8
CC1(C)C(=O)N(OCc2ccccc2)C(C)(C)C(=O)N1OCc1ccccc1	-0.5	-10.1	-2.0	-0.3	9.7
CCc1ccccc1NC(=O)CN(C)C(=O)Cn1ncc(Cl)c(Cl)c1=O	9.1	-1.5	3.2	2.7	97.0*
CN(Cc1ccccc1)c1nc2nonc2nc1N1CCCC(CN2CCCC2=O)C1 (stereo unspecified)	0.9	-0.9	-6.1	2.0	.
Brc1ccc(N/N=C(/N=Nc2nn[nH]n2)c2ccccc2)cc1	9.7	42.8	10.7	8.0	58.5*
Fc1cccc(NC(=S)NNc2c3ccccc3nc3ccccc23)c1	8.4	-20.1	-3.0	7.3	53.5*
O=C(NCc1ccccc1C(F)(F)F)C1CCC(=O)N(CCCc2ccccc2)C1 (stereo unspecified)	-0.7	-34.0	.	.	.
O=c1c2ccccc2nc(/C=C/c2ccc([N+](=O)[O-])o2)n1CCCO	7.3	18.5	101.2*	101.6*	22.9
C=CCNc1nc2ccccc2nc1NS(=O)(=O)c1ccc(Cl)cc1	1.2	0.9	.	.	.
N=c1c2c(n(Cc3ccc(Cl)c(Cl)c3)c3c1CCC3)CCCC2	-0.6	35.2	88.1*	75.7*	12.1
CCOC(=O)c1ccc(NC(=O)CCS(=O)(=O)Cc2ccccc2)cc1	-5.6	-26.9	.	.	.
Cc1cc(C)c(S(=O)(=O)NCc2ccncc2)c(C)c1	6.4	1.4	24.3*	34.0*	11.7
CCCNC(=S)N1CCC(C(=O)c2ccc(OC)cc2)CC1	-4.5	-11.6	-1.3	7.8	60.1*
O=C(Cc1cccs1)NNC(=O)C12CC3CC(CC(C3)C1)C2	-1.5	-25.2	2.1	8.0	-19.8
Oc1[nH]c(N=C2N=c3ccccc3=N2)c2ccccc12	77.0*	-81.0	21.0	6.3	.
SMILES	IEC-6 tox	KLF5 inh	Ba/F3 V617F tox	BaF3 parental	APP transl inh
CCN1CCN(c2nc(Nc3ccc(C)c(C)c3)nc(N)c2[N+](=O)[O-])CC1	1.5	-1.1	-2.6	-2.9	-0.9
COc1ccc(-c2cc(=O)c3ccccc3[nH]2)cc1	1.0	7.4	-1.1	1.7	-11.9
CN(Cc1ccccc1)C(=O)CCn1c(=O)c2cccn2c2cccnc21	9.8	-32.4	.	.	.
C#CC[N+]1(CC#Cc2ccccc2)CCCCC1	-7.5	-26.2	46.2*	59.2*	14.2
Cc1ccc(N(CC(=O)N2CCN(c3ccc(F)cc3)CC2)S(=O)(=O)c2c(C)noc2C)cc1	-2.8	16.2	.	.	.
CCOc1ccc(NS(=O)(=O)c2cc(NC(=O)c3ccc(C)cc3)ccc2Cl)cc1	55.9*	48.0	80.3*	70.1*	87.0*
CC[N+](C)(C)CCN(Cc1ccc(Cl)cc1)c1ccccn1	-3.4	-11.2	27.3*	38.6*	-11.5
Cc1ccc(S(=O)(=O)Nc2ccc(Br)cc2C(NCC(=O)O)c2ccccc2)cc1 (stereo unspecified)	3.6	30.9	-0.5	-0.8	-10.6
CCN(Cc1ccncc1)C(=S)Nc1ccc(Cl)cc1	2.1	14.9	24.0*	26.9*	-11.8
Cc1ccc(C)c(NC(=O)CCC(=O)N2CCOc3ccccc32)c1	-1.6	-16.2	.	.	.
O=C(NCc1ccncc1)c1cc(F)c(F)cc1Cl	1.8	6.6	-3.2	1.6	-5.2
CCOc1ccc2c(c1)c(=O)c(S(=O)(=O)c1ccc(CC)cc1)cn2C	-0.5	-41.7	.	.	.
COC(=O)c1ccc(Oc2cc(C)nc(SC)n2)cc1	7.0	12.3	0.7	4.8	86.4*
CCOC(=O)c1ccc2c(c1)n(CC)c(/C=C/N(C)c1ccccc1)[n+]2CC	-1.5	-24.3	72.9*	66.1*	4.5
CCN(CC)c1ccc(NC(=O)CNCc2ccccc2Cl)c(C)c1	4.4	-0.5	.	.	.
Cc1ccc(CC(=O)Nc2ccncc2)cc1	1.6	-12.3	35.7*	41.7*	11.3
COc1ccc(CCNC(=O)C(=O)NCC2OCCN2C(=O)c2ccc(Cl)cc2)cc1 (stereo unspecified)	-2.4	-17.5	.	.	.
COc1ccc(/C=C2\SC(=S)N(CCCC(=O)NNC(=O)c3ccccc3O)C2=O)cc1	1.6	-28.4	-3.1	3.4	65.0*
CN(C(=O)CCN1C(=O)c2ccccc2C1=O)c1ccccc1	-6.2	-22.2	.	.	.
CCCCCCCC[n+]1c(C)n(-c2ccccc2)c2ccc(NC(C)=O)cc21	9.3	6.9	86.8*	74.5*	-8.9
O=C(Nc1nccs1)[C@@H]1CCCN1C(=O)c1cccs1	-4.9	-4.0	-1.6	104.1*	-7.5
COc1cc(-c2nnc(SCC(=O)N(Cc3ccccc3)C(C)(C)C)o2)cc(OC)c1OC	6.3	-8.9	1.7	96.4*	-1.9
CC(=O)N1c2ccc(S(=O)(=O)N3CCCCC3)cc2CC1C(=O)Nc1ccc(C)cc1 (stereo unspecified)	4.0	-11.2	.	.	.
Cc1ccc(S(=O)(=O)c2cn(C)c3cc(N4CCN(C)CC4)c(F)cc3c2=O)c(C)c1	-1.3	-20.9	.	.	.
COC(=O)c1ccc2nc(Nc3nc4c(F)cc(F)cc4s3)sc2c1	10.5	91.8*	2.1	6.5	4.0
SMILES	IEC-6 tox	KLF5 inh	Ba/F3 V617F tox	BaF3 parental	APP transl inh
CCCCCCC(=O)c1c(C)[nH]c(C(=O)OCC)c1C	8.0	-37.8	0.4	41.1*	-18.1
O=C(COC(=O)c1ccccc1Nc1ccc(SC(F)F)cc1)NC1CC1	8.7	-50.4	-1.5	9.3	-20.1
Cn1cc(CNCc2ccc(OC(F)(F)F)cc2)c(-c2ccc3c(c2)OCCO3)n1	13.5	-13.8	46.7*	39.5*	-10.5
Cc1ccc(-n2nc3cc(C)c(NC(=S)NC(=O)/C=C/c4ccco4)cc3n2)cc1	3.4	-55.0	67.9*	63.2*	-42.6
CC1CCN(S(=O)(=O)c2ccc(NC(=O)c3ccncc3)cc2)CC1	3.0	-37.4	.	.	.
CSc1ncnc2c1cnn2-c1ccc(C)cc1C	2.3	2.5	2.8	5.0	-18.1
